From PubChem BioAssay (NCATS)
Several values for one entry are separate records, joined by “and”; a condition that tells them apart may be missing. Equal values may be shown once. Inconclusive results are not listed. Where a call stands in place of a potency, no number is given. Activity calls are given as the source filed them. Calls come from the whole dose curve; as a rule, active = well fitted inhibition curve with a large enough effect; inconclusive = small, poorly fitted or top-dose-only effect; inactive = flat fitted curve, though single readings scatter.
Potency is the fitted concentration of half-maximal effect.

These compounds were tested on Zika virus NS2B-NS3 protease (assay: Primary screen GU AMC qHTS for Zika virus inhibitors (AID 1347154; note: nearly all actives have a fitted effect of over 70% in size)). Settings: Zika NS2B-NS3 unlinked protease, AMC fluorogenic substrate; series mostly up to 54.1 µM.
How it was run: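 Unlinked Zika NS2B hydrophilic domain/NS3 protease domain noncovalent complex (25 nM final) in 10 mM Tris-HCl pH 8.0, 0.01% Tween 20, with AMC peptide substrate. Fluorescence (ex 340, em 450 nm) change over 15 min, room temperature; percent inhibition fitted to 4-parameter Hill equation.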
In the case of `CC(C)NCC(O)c1ccccc1Cl` (stereo not given), the Potency is reported as “inactive”.
With `CC[N+](CC)(CC)CC` the Potency was “inactive”.
With `CC1OC(C)OC(C)O1` (stereo not given) the Potency was “inactive”.
In the case of `CC(C)(N)Cc1ccc(Cl)cc1`, the Potency is reported as “inactive”.
For `CCC(COC(=O)c1cc(OC)c(OC)c(OC)c1)(c1ccccc1)N(C)C` (stereo not given), the Potency was “inactive”.
For `NCCc1cc(O)c(O)cc1O`, the Potency was 4.55 µM (active) and 21.2 µM (active).
`Cn1cc(C2=C(c3cn(C4CCN(Cc5ccccn5)CC4)c4ccccc34)C(=O)NC2=O)c2ccccc21` was tested, and the Potency was “inactive”.
`O=C(NC(O)C(Cl)(Cl)Cl)NC(O)C(Cl)(Cl)Cl` (stereo not given) was tested, and the Potency was “inactive”.
With `CC(C)=CC1C(C(=O)OCc2cccc(Oc3ccccc3)c2)C1(C)C` (stereo not given) the Potency was “inactive”.
In the case of `Oc1ccccc1-c1ccccc1`, the Potency is reported as “inactive”.
For `CN(C)CCc1ccc(O)cc1`, the Potency was “inactive”.
For `CNC(=O)c1ccc(N2C(=S)N(c3ccc(C#N)c(C(F)(F)F)c3)C(=O)C23CCC3)cc1F`, the Potency was “inactive”.
For `C[C@]12CCC(=O)C(O)=C1CC[C@@H]1[C@@H]2CC[C@]2(C)C(=O)CC[C@@H]12`, the Potency was “inactive”.
`FC(F)(F)c1cccc(C2=CCN(CCc3ccc4ccccc4c3)CC2)c1` was tested, and the Potency was “inactive”.
`CCCC(C)(COC(N)=O)COC(=O)NC(C)C` (stereo not given) was tested, and the Potency was “inactive”.
With `N[C@@H]1C[C@H]1c1ccccc1` the Potency was “inactive”.
`CN1C(=S)CN=C(c2ccccc2)c2cc(Cl)ccc21` was tested, and the Potency was “inactive”.
In the case of `Cn1c(CCCC(=O)O)nc2cc(N(CCCl)CCCl)ccc21`, the Potency is reported as “inactive”.
For `CC[N+]1(C)CCCC(OC(=O)C(O)(c2ccccc2)c2ccccc2)C1` (stereo not given), the Potency was “inactive”.
In the case of `N#CC(C#N)=Cc1ccc(O)c(O)c1`, the Potency is reported as “inactive”.
In the case of `CC(C)(C)NCC(O)c1cc(Cl)c(N)c(Cl)c1` (stereo not given), the Potency is reported as “inactive”.
In the case of `C#CCOC(C(=O)OCCN(C)C)(c1ccccc1)c1ccccc1`, the Potency is reported as “inactive”.
In the case of `CC(=O)Nc1cc([As](=O)(O)O)ccc1O`, the Potency is reported as “inactive”.
`COc1ccc2c(c1OC)CN1CCc3cc4c(cc3C1C2)OCO4` (stereo not given) was tested, and the Potency was “inactive”.
In the case of `O=[N+]([O-])c1cc([As](=O)(O)O)ccc1O`, the Potency is reported as “inactive”.
`CCCN1CCC[C@@H]2Cc3nc(N)ncc3C[C@H]21` was tested, and the Potency was “inactive”.
`C=C1CC[C@@]2(O)[C@H]3Cc4ccc(O)c5c4[C@@]2(CCN3CC2CC2)[C@H]1O5` was tested, and the Potency was “inactive”.
`COc1ccc(Cc2nccc3cc(OC)c(OC)cc23)cc1OC` was tested, and the Potency was “inactive”.
For `C[C@@H]1[C@@H](C(=O)C[C@H]2O[C@@H]3O[C@]4(C)CC[C@@H]5[C@H](C)CC[C@@H]([C@H]2C)[C@@]35OO4)O[C@@H]2O[C@]3(C)CC[C@H]4[C@H](C)CC[C@@H]1[C@@]24OO3`, the Potency was “inactive”.
In the case of `C#CCN(C)[C@H](C)Cc1ccccc1`, the Potency is reported as “inactive”.
For `c1ccc2c(c1)Nc1ccccc1S2`, the Potency was “inactive”.
`O=C(O)c1ccc2[nH]cc(CCCCN3CC=C(c4ccccc4)CC3)c2c1` was tested, and the Potency was “inactive”.
For `NP(N)(=O)NC(=O)c1ccc(F)cc1`, the Potency was “inactive”.
`C=CCN1CC[C@]23c4c5ccc(O)c4O[C@H]2C(=O)CC[C@@]3(O)[C@H]1C5` was tested, and the Potency was “inactive”.
`O=P1(NCCCl)OCCCN1CCCl` (stereo not given) was tested, and the Potency was “inactive”.
